Measurements taken from article PMC5540273 (PLoS ONE, 2017).
Where two headings read alike, the source gives them in different places.

Key:
[1] = tested on: JAK1(JH2domain-pseudokinase); conditions: concentration: 1 μM, replicates: in singlicate; n = 1
[2] = tested on: JAK2(JH1domain-catalytic); conditions: concentration: 1 μM, replicates: in singlicate; n = 1
[3] = tested on: JAK3(JH1domain-catalytic); conditions: concentration: 1 μM, replicates: in singlicate; n = 1
JNK1 = tested on: T1, JNK1; conditions: concentration: 1 μM, replicates: in singlicate; n = 1
T1 construct: gene MAPK8

JNK2 = tested on: T2, JNK2; conditions: concentration: 1 μM, replicates: in singlicate; n = 1
T2 construct: gene MAPK9

JNK3 = tested on: T3, JNK3; conditions: concentration: 1 μM, replicates: in singlicate; n = 1
T3 construct: gene MAPK10

KIT-autoinhibited = conditions: concentration: 1 μM, replicates: in singlicate; n = 1
KIT = conditions: concentration: 1 μM, replicates: in singlicate; n = 1
LATS1 = conditions: n = 1
LATS2 = conditions: concentration: 1 μM, replicates: in singlicate; n = 1
[4] = concentration: 1 μM, replicates: in singlicate
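Note: KINOMEscan kinase panel screen.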

| SMILES | %Inh [1] | %Inh [2] | %Inh [3] | %Inh (JNK1) | %Inh (JNK2) | %Inh (JNK3) | %Inh (KIT-autoinhibited) | %Inh (KIT) | %Inh (LATS1; [4]) | %Inh (LATS2) | %Inh (LATS1; 1 µM) |
| --- | --- | --- | --- | --- | --- | --- | --- | --- | --- | --- | --- |
| Cn1cc(-c2ccc3c(c2)CCN3C(=O)Cc2cccc(F)c2)c2c(N)ncnc21 [GSK2603358] | 0% | 17% | 0% | 12% | 19% | 3% | 7% | 100% | 0% | 13% | – |
| CCn1c(-c2nonc2N)nc2c(C#CC(C)(C)O)nc(OC[C@H](N)c3ccccc3)cc21 [GSK943949] | 0% | 8% | 4% | 0% | 0% | 0% | 4% | 0% | 59% | 100% | – |
| c1ccc(-c2n[nH]cc2Nc2ccnc3ccccc23)nc1 [GW694077] | 33% | 94.2% | 88% | 92.6% | 60% | 90% | 0% | 33% | 0% | 0% | – |
| O=C(Nc1n[nH]c2cc(-c3ccoc3)ccc12)C1CC1 [SB-738481] | 29% | 18% | 0% | 8% | 0% | 6% | 8% | 77% | 0% | 3% | – |
| CCc1ccc(-c2ccc3c(c2)-c2c(cnn2C)S(=O)(=O)N3C)cc1 | 5% | 2% | 5% | 0% | 0% | 0% | 0% | 2% | 0% | 0% | – |
| COC(=O)Nc1nc2cc(Oc3ccc(NC(=O)Nc4cc(C(F)(F)F)ccc4F)cn3)ccc2[nH]1.Cl.Cl [GW681170] | 0% | 30% | 0% | 0% | 62% | 0% | 1% | 100% | 0% | 8% | – |
| c1ccc(-c2cnc3nccnn23)cc1 [AH20685] | 0% | 0% | 0% | 54% | 20% | 4% | 0% | 5% | 0% | 0% | – |
| Cl.c1ccc(-c2ccc3c(Nc4ccc5[nH]ncc5c4)ccnc3c2)nc1 [GW440137] | 0% | 36% | 0% | 9% | 27% | 15% | 0% | 94.4% | 0% | 3% | – |
| CCn1c(-c2nonc2N)nc2c(C#CC(C)(C)O)ncc(OCCCCN)c21.O=C(O)C(F)(F)F.O=C(O)C(F)(F)F [GSK507274] | 0% | 60% | 0% | 25% | 10% | 11% | 0% | 17% | – | 89% | 0% |
| Clc1ccc(-c2nn3ncccc3c2-c2ccnc(Nc3ccc4c(c3)OCCO4)n2)cc1 [GW829116] | 17% | 2% | 0% | 99.2% | 99.9% | 100% | 36% | 99.9% | 0% | 0% | – |
| COc1cc(Nc2ncc3c(C)nc(-c4cc5ccccc5[nH]4)n3n2)cc(OC)c1OC [GW869516] | 98.5% | 54% | 11% | 11% | 0% | 0% | 22% | 72% | 0% | 0% | – |
